Changes are numbered by the printed parent chain.

One experiment has as its target T1, SIX6 (Homo sapiens, UniProt O95475 114-200, L167V).
T1 sequence: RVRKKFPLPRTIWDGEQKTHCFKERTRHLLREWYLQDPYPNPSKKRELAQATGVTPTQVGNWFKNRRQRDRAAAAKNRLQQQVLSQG
The experiment is described as follows: PBM; 200 nM protein, PBS. Conditions: dsDNA, one strand shown.
For CGGATAAA, the binding signal was 10.2 upbm affinity estimate (log intensity, higher = more binding, comparable within an allelic series).

On to GATCCAAA, for which the binding signal was 10.1 upbm affinity estimate (log intensity, higher = more binding, comparable within an allelic series).

Consider ACAATACT, for which the binding signal was 10.2 upbm affinity estimate (log intensity, higher = more binding, comparable within an allelic series).

In the case of CTTGATAC, the binding signal was 10.9 upbm affinity estimate (log intensity, higher = more binding, comparable within an allelic series).

Take ATCCAATA: the binding signal was 10.2 upbm affinity estimate (log intensity, higher = more binding, comparable within an allelic series).

For GATCTTCA, the binding signal is 10.2 upbm affinity estimate (log intensity, higher = more binding, comparable within an allelic series).

For the sequence GGATAGTA, the binding signal is 10.3 upbm affinity estimate (log intensity, higher = more binding, comparable within an allelic series).

For AATACGAT, the binding signal is 10.3 upbm affinity estimate (log intensity, higher = more binding, comparable within an allelic series).

Take ACTATACG: the binding signal was 10 upbm affinity estimate (log intensity, higher = more binding, comparable within an allelic series).

Take ATCCTAAT: the binding signal was 10.1 upbm affinity estimate (log intensity, higher = more binding, comparable within an allelic series).

Regarding CATATCAA, the binding signal was 10.9 upbm affinity estimate (log intensity, higher = more binding, comparable within an allelic series).

Regarding ATATCACC, the binding signal was 10.9 upbm affinity estimate (log intensity, higher = more binding, comparable within an allelic series).

In the case of AAGTGATA, the binding signal is 10.9 upbm affinity estimate (log intensity, higher = more binding, comparable within an allelic series).

For ACGGATCC, the binding signal was 10 upbm affinity estimate (log intensity, higher = more binding, comparable within an allelic series).

With ATACAGAT, the binding signal is 10.5 upbm affinity estimate (log intensity, higher = more binding, comparable within an allelic series).

Consider CTGATATC, for which the binding signal is 10.9 upbm affinity estimate (log intensity, higher = more binding, comparable within an allelic series).

For the sequence CTATACTA, the binding signal is 10.1 upbm affinity estimate (log intensity, higher = more binding, comparable within an allelic series).

For ATATCAAG, the binding signal is 10.9 upbm affinity estimate (log intensity, higher = more binding, comparable within an allelic series).

AGAATATC: the binding signal is 10.3 upbm affinity estimate (log intensity, higher = more binding, comparable within an allelic series).

Turning to ATTATCCG, the binding signal was 10.2 upbm affinity estimate (log intensity, higher = more binding, comparable within an allelic series).

For AAGTATCT, the binding signal was 10.3 upbm affinity estimate (log intensity, higher = more binding, comparable within an allelic series).

Turning to GTATCTTA, the binding signal is 10.6 upbm affinity estimate (log intensity, higher = more binding, comparable within an allelic series).

The target of the next experiment is T2, SIX6 (Homo sapiens, UniProt O95475 114-200).
T2 sequence: T1 sequence with V54L
Nature of the experiment: PBM; 200 nM protein, PBS. Conditions: dsDNA, one strand shown.
Take CGGATAAA: the binding signal is 10.4 upbm affinity estimate (log intensity, higher = more binding, comparable within an allelic series).

On to GATCCAAA, for which the binding signal is 10.3 upbm affinity estimate (log intensity, higher = more binding, comparable within an allelic series).

On to ACAATACT, for which the binding signal is 10.2 upbm affinity estimate (log intensity, higher = more binding, comparable within an allelic series).

As for GACGGATA, the binding signal is 10.2 upbm affinity estimate (log intensity, higher = more binding, comparable within an allelic series).

Turning to ATCCAATA, the binding signal was 10.3 upbm affinity estimate (log intensity, higher = more binding, comparable within an allelic series).

Turning to GATCTTCA, the binding signal is 10.3 upbm affinity estimate (log intensity, higher = more binding, comparable within an allelic series).

GGATAGTA: the binding signal was 10.4 upbm affinity estimate (log intensity, higher = more binding, comparable within an allelic series).

Regarding AATACGAT, the binding signal is 10.5 upbm affinity estimate (log intensity, higher = more binding, comparable within an allelic series).

Consider ACTATACG, for which the binding signal is 10.1 upbm affinity estimate (log intensity, higher = more binding, comparable within an allelic series).

ATCCTAAT: the binding signal was 10.2 upbm affinity estimate (log intensity, higher = more binding, comparable within an allelic series).

Regarding GATCAGCC, the binding signal is 10.3 upbm affinity estimate (log intensity, higher = more binding, comparable within an allelic series).

On to ACGGATAG, for which the binding signal is 10.2 upbm affinity estimate (log intensity, higher = more binding, comparable within an allelic series).

As for ACGGATCC, the binding signal is 10.2 upbm affinity estimate (log intensity, higher = more binding, comparable within an allelic series).

On to ATACAGAT, for which the binding signal was 10.6 upbm affinity estimate (log intensity, higher = more binding, comparable within an allelic series).

Regarding CTATACTA, the binding signal is 10.2 upbm affinity estimate (log intensity, higher = more binding, comparable within an allelic series).

As for TATAACCA, the binding signal was 10.1 upbm affinity estimate (log intensity, higher = more binding, comparable within an allelic series).

For AGTTGTAT, the binding signal was 10.3 upbm affinity estimate (log intensity, higher = more binding, comparable within an allelic series).

As to AGAATATC, the binding signal is 10.3 upbm affinity estimate (log intensity, higher = more binding, comparable within an allelic series).

In the case of ATACCTCC, the binding signal is 10.4 upbm affinity estimate (log intensity, higher = more binding, comparable within an allelic series).

As for ATTATCCG, the binding signal was 10.3 upbm affinity estimate (log intensity, higher = more binding, comparable within an allelic series).

On to AAGTATCT, for which the binding signal was 10.3 upbm affinity estimate (log intensity, higher = more binding, comparable within an allelic series).

Take GTATCTTA: the binding signal was 10.5 upbm affinity estimate (log intensity, higher = more binding, comparable within an allelic series).

In a further experiment the target is T3, SIX6 (Homo sapiens, UniProt O95475 114-200, T165I).
T3 sequence: T1 sequence with T52I, V54L
Nature of the experiment: PBM; 200 nM protein, PBS. The note with it: dsDNA, one strand shown.
Take CGGATAAA: the binding signal is 10.3 upbm affinity estimate (log intensity, higher = more binding, comparable within an allelic series).

For CCGTATCA, the binding signal is 10.9 upbm affinity estimate (log intensity, higher = more binding, comparable within an allelic series).

As to GATCCAAA, the binding signal is 10.2 upbm affinity estimate (log intensity, higher = more binding, comparable within an allelic series).

On to ACAATACT, for which the binding signal is 10.2 upbm affinity estimate (log intensity, higher = more binding, comparable within an allelic series).

In the case of ATCCAATA, the binding signal was 10.2 upbm affinity estimate (log intensity, higher = more binding, comparable within an allelic series).

Turning to GGATAGTA, the binding signal was 10.3 upbm affinity estimate (log intensity, higher = more binding, comparable within an allelic series).

Take AATACGAT: the binding signal was 10.4 upbm affinity estimate (log intensity, higher = more binding, comparable within an allelic series).

For the sequence ACTATACG, the binding signal was 9.99 upbm affinity estimate (log intensity, higher = more binding, comparable within an allelic series).

As for GATATACA, the binding signal is 10.9 upbm affinity estimate (log intensity, higher = more binding, comparable within an allelic series).

ATCCTAAT: the binding signal was 10.2 upbm affinity estimate (log intensity, higher = more binding, comparable within an allelic series).

As for CATATCAA, the binding signal was 11 upbm affinity estimate (log intensity, higher = more binding, comparable within an allelic series).

Regarding ATATCACG, the binding signal is 10.9 upbm affinity estimate (log intensity, higher = more binding, comparable within an allelic series).

Turning to ATATCACC, the binding signal is 10.9 upbm affinity estimate (log intensity, higher = more binding, comparable within an allelic series).

In the case of AAGTGATA, the binding signal is 11 upbm affinity estimate (log intensity, higher = more binding, comparable within an allelic series).

As to ATACAGAT, the binding signal was 10.5 upbm affinity estimate (log intensity, higher = more binding, comparable within an allelic series).

Consider CTGATATC, for which the binding signal was 10.9 upbm affinity estimate (log intensity, higher = more binding, comparable within an allelic series).

Regarding CTATACTA, the binding signal is 10.1 upbm affinity estimate (log intensity, higher = more binding, comparable within an allelic series).

Consider ATATCAAG, for which the binding signal is 10.9 upbm affinity estimate (log intensity, higher = more binding, comparable within an allelic series).

As to AGTTGTAT, the binding signal was 10.2 upbm affinity estimate (log intensity, higher = more binding, comparable within an allelic series).

For AGAATATC, the binding signal was 10.3 upbm affinity estimate (log intensity, higher = more binding, comparable within an allelic series).

Take ATTATCCG: the binding signal was 10.2 upbm affinity estimate (log intensity, higher = more binding, comparable within an allelic series).

In the case of AAGTATCT, the binding signal is 10.3 upbm affinity estimate (log intensity, higher = more binding, comparable within an allelic series).

As to GTATCTTA, the binding signal is 10.5 upbm affinity estimate (log intensity, higher = more binding, comparable within an allelic series).

Values taken from article PMC11006913.
